Screening results as filed in PubChem BioAssay.
Hits are enriched below; roughly 21% of the tested compounds scored in any of these assays.
Cycloheximide cs – counter-screen hit for Shiga toxin inhibitors, cycloheximide; cell reporter, cycloheximide protein synthesis inhibition counterscreen; 300,000 tested, 12% active; max response, %; in the data active means max response mostly above about 13%, no sharp cut-off; inactive means mostly below about 14%; further: read at 38.3 µM for the half of the compounds with a filed dose; 0% is about no effect
Sm TGR inh – blocks Schistosoma mansoni thioredoxin glutathione reductase. Q962Y6. purified TGR, DTNB reduction, TNB absorbance 405 nm. Potency, µM (series often up to 114 µM), for the others: at the top dose activity change, negative = inhibition, most hits filed as inhibitors. 360,000 tested, 3% active. AID 485364; further: potency means the concentration at half of the fitted maximal effect; on the % scale 0 is the no-effect control and ±100 the full control effect; nearly all actives have a fitted effect of over 60% in size
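First, TGR (20 nM dispensed) and NADPH were mixed with compound. Second, a 15 min room-temperature incubation followed. Third, further NADPH and then DTNB were added to start the reaction. Finally, TNB absorbance was monitored kinetically.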
Shiga inhibitor – inhibitors of Shiga toxin in Vero cells | Vero cells, Shiga toxin protein synthesis inhibition reporter | inhibition, % at 38.7 µM | 290,000 tested, 9.2% active | AID 2315; in the data active means inhibition mostly above about 28%, no sharp cut-off; inactive means mostly below about 43%; further: 0% is about no effect
Pf growth 96h – P. falciparum growth inhibition at 96 hour, primary screen for plastid delayed-death inhibitors; 320,000 tested, 6.9% active; Potency, µM (series often up to 28.7 µM), for inactives: at the top dose activity change, negative = inhibition, actives largely listed as inhibitors; P. falciparum luciferase reporter growth, 96 h; AID 504834; further: potency means the concentration at half of the fitted maximal effect; on the % scale 0 is the no-effect control and ±100 the full control effect
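Plates of compound plus infected erythrocytes (2% hematocrit, 0.05% parasitemia final) incubate 96 hours, 37 C, 5% CO2. Detection reagent added; reduced luminescence from the parasites' luciferase reporter flags inhibition.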
NS1 inh – inhibitors of influenza NS1 protein function; Potency, µM (series often up to 46.1 µM), without a hit: at the highest dose activity, positive = more growth; 270,000 tested, 0.4% active; calls by dose curve; further: potency means the concentration at half of the fitted maximal effect; actives are rising curves; nearly all actives have a fitted effect of over 50% in size
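S. cerevisiae expressing influenza A NS1, grown in glucose, washed, then diluted 1:100 into pH 6.0 -URA galactose medium with 23 nl compound. Growth recovery read as OD600; NS1-free strain serves as control.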
Pf growth 48h – P. falciparum growth inhibition at 48 hours (one generation). 310,000 tested, 5.9% active. Potency, µM (top dose mostly 28.7 µM), inactives show at the highest dose activity change, negative = inhibition, hits mostly inhibitors. P. falciparum luciferase growth in erythrocytes, 48 h; further: potency means the concentration at half of the fitted maximal effect; on the % scale 0 is the no-effect control and ±100 the full control effect
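Growth was read as firefly luciferase luminescence after a 48 h, 37 C, 5% CO2 exposure of compounds to reporter-bearing P. falciparum cultures (0.1% parasitemia, 2% hematocrit final) in Albumax-supplemented RPMI 1640.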
* = called active by the depositor; i = inactive; ? = inconclusive; / = no result given. Unless noted, the call rests on the fitted dose curve; in most records, active means well fitted curve in the direction sought with a large enough effect; inconclusive means small, poorly fitted or top-dose-only effect, or another doubt; inactive means no such curve, though single readings can be large; an effect the other way counts as inactive or inconclusive.

SMILES	Cycloheximide cs	Sm TGR inh	Shiga inhibitor	Pf growth 96h	NS1 inh	Pf growth 48h
C=CCNc1nc(-c2sc(NC(=O)CC)nc2C)cs1	36*	-8%	96*	-18%	-36%	?
CCc1ccc(N(C(=O)c2snc(C(N)=O)c2N)C(C(=O)NCC2CCCO2)c2cccs2)cc1 (centres undefined)	37*	3%	57	10%	/	?
CC(=O)c1ccc(C(=O)NC2CCCN(Cc3ccccc3F)C2)cc1 (centres undefined)	-2	-2%	/	5.9µM*	0%	-11%
O=C(CNC(=O)c1ccc(Br)o1)Nc1ccc(N2CCCCCC2)cc1	/	-15%	/	10µM*	/	39%
O=C(CNC(=S)NC(=O)c1ccccc1Br)c1ccccc1	15	7%	18	9%	/	15%
COC(=O)c1c(NC(=O)CCC(=O)O)sc(Cc2ccccc2)c1C	1	-2%	-5	4%	-55%	12µM*
COc1ccc2nc(SCC(=O)NCC3CCCO3)c(C#N)cc2c1 (centres undefined)	-3	-8%	-3	2.1µM*	-23%	0%
O=C(c1cccc(NS(=O)(=O)c2ccc(Br)cc2)c1)N1CCN(c2ccccc2O)CC1	/	-5%	/	?	/	?
CC(C)(C)c1ccc(-c2noc(CCC(=O)Nc3cccnc3)n2)cc1	-3	-3%	4	27%	3%	-4%
Cc1cccc(C(=O)NC(=S)NNC(=O)c2ccc(Cl)cc2)c1	-5	3%	5	?	-33%	-25%
COc1ccc(NC(=O)CSc2nc(-c3ccc(F)cc3)c3cccc(C)c3n2)cc1	/	3%	/	/	/	/
CC1=C(C(=O)OCc2ccccc2)C(c2ccccc2)NC(=O)N1CCCC(=O)O (centres undefined)	-1	-7%	-5	?	4%	?
CCOc1ccc(-c2cc(-c3nc(-c4ccc(OC)c(OC)c4)no3)[nH]n2)cc1	/	0%	/	/	/	/
Cc1ccc(-c2nc(-c3ccccn3)sc2CC(=O)O)cc1	-5	?	-2	16%	-1%	-4%
COc1ccc(CCNCC2CCCO2)cc1 (centres undefined)	18*	-17%	24*	0%	-23%	28%
Cn1ccs/c1=N\C(=O)Nc1ccccc1	66*	0%	75*	174%	-7%	135%
Cc1cccc(-n2nnc3c(=O)n(Cc4ccccn4)cnc32)c1	13	7%	9	62%	/	18%
COc1ccc(/C(O)=C/C(=O)C(=O)NNC(=O)c2ccccc2)cc1	30*	14µM*	33	44%	-1%	37%
N#Cc1cc2c(nc1SCC(=O)N1CCCCC1)CCCCC2	61*	?	100*	13%	-33%	-12%
O=C(COC(=O)CNC(=O)c1ccccc1)Nc1ccc2c(c1)OCO2	-4	-12%	-7	83%	/	36%
Oc1c(I)cc(Cl)c2cccnc12	-3	?	-14	?	-39%	?
O=C(Cc1ccccc1)N/N=C/C=C/c1ccccc1[N+](=O)[O-]	16*	3%	18	85%	-8%	49%
CCOC(=O)[C@H]1[C@H]2COc3ccc(OC)cc3[C@@H]2N2C(=O)CN(CCc3c[nH]c4ccccc34)C(=O)[C@@]12C	/	0%	/	?	/	13µM*
CCc1nc(N2CCN(C(=O)c3ccco3)CC2)c2c3c(sc2n1)CCCC3	-2	56µM*	-4	41%	-8%	?
Oc1ccc(Br)cc1/C=N/n1c(-c2ccccc2)n[nH]c1=S	-1	-1%	-3	-1%	7%	3%
SMILES	Cycloheximide cs	Sm TGR inh	Shiga inhibitor	Pf growth 96h	NS1 inh	Pf growth 48h
CN1CCN(C(c2ccc(C(F)(F)F)cc2)c2cc(Cl)c3cccnc3c2O)CC1 (centres undefined)	-3	0.63µM*	12	3.7µM*	-127%	?
CN1C(=O)CSc2ccc(NC(=O)Nc3ccccn3)cc21	50*	-19%	39	39%	-9%	/
COc1ccc(S(=O)(=O)NCc2ccc(C(=O)NCc3ccccc3)cc2)cc1	/	3%	/	/	/	/
COc1ccccc1NC(=O)COC(=O)C1CC1	8	-1%	-3	3%	5%	-5%
Cn1c(C(=O)Nc2ccccc2)cc2sccc21	26*	-23%	50	19%	-109%	84%
CN1CCN(NS(=O)(=O)c2cccs2)CC1	-3	-17%	-3	-21%	11%	-16%
COc1ccc(-c2cc(C(=O)N3CCOCC3)no2)cc1	30*	5%	49	-13%	-12%	157%
CCc1nnc(NC(=O)c2ccc(OCc3c(C)noc3C)c(OC)c2)s1	-10	-6%	-4	?	/	201%
CCOc1ccccc1Nc1nnc(C)c(=O)[nH]1	-2	0%	-16	-2%	-7%	5%
CN(CC(N)=O)S(=O)(=O)c1ccc(F)cc1	-2	0%	-10	47%	9%	/
CC(C)(C)OC(=O)CNC(=O)c1[nH]cnc1C(=O)NCC(=O)OCc1ccccc1	10*	-3%	16	36%	-3%	53%
COc1ccc(NC(=O)N2CCC(n3c(C)nc4cccnc43)CC2)cc1OC	/	0%	/	/	/	/
O=C(c1ccc(-c2ccc([N+](=O)[O-])cc2Cl)o1)N1CCOCC1	26*	/	57*	10%	-8%	33%
CCCCc1nc2cc(C(=O)N3CCCCC3C(=O)OC)ccc2o1 (centres undefined)	39*	-19%	57*	?	-7%	52%
CCN(CC)C(=O)C1CCC(CNS(=O)(=O)c2cccc3cccnc23)CC1 (centres undefined)	7	-1%	18	15µM*	-10%	-2%
C/C(=C\C(=O)Nc1nccs1)c1ccccc1	57*	7%	116*	37%	-86%	105%
O=C(NC1=NCCS1)c1cccs1	-3	5%	11	?	5%	?
COc1ccc(C(CNC(=O)C2CC2)N(C)C)cc1 (centres undefined)	17*	-6%	27*	0%	17%	120%
Cc1cc(C)c(C(=O)COC(=O)c2ccc([N+](=O)[O-])o2)cc1C	9	?	-2	10%	/	5%
O=C1NCC(O)=C1C=Nc1ccccc1O	-2	13%	-2	?	-34%	10µM*
Nc1nc(N)c2nn(-c3ccc(C(=O)O)cc3)nc2n1	/	/	/	/	-3%	/
CCNC(=S)Nc1ccc(N2CCCCC2)cc1	25*	-10%	34	-18%	/	85%
CC(C)(C)c1ccc(-c2noc(CCC(N)=O)n2)cc1	35*	-17%	72*	/	-10%	13%
CCOC(=O)N/N=C\C=C\c1ccco1	0	22µM*	-7	?	14%	16%
CC1CCCCN1C(=S)NCCc1ccccc1 (centres undefined)	38*	0%	91*	43%	-11%	/
CC(SC1=NCCS1)C(=O)Nc1nnc(-c2ccc(Br)cc2)s1 (centres undefined)	21*	5%	38*	?	-6%	-20%
